According to article PMC10163288:
Only a sample is shown. No count for the full screen is at hand.

B1: il10ra_site1_normal_mot_HHH_b2_01235_000000294_0001_1_18_H_._HHH_b1_05611_0001_0000600040_0000001_0_af2pred_0001 (protein)
chain: SSSSDVTERVLELLREALKLLKDGNPEEAREVLEEAEELAEEGNDELLRHLIEFAQEEIDSSSSS
B2: il10ra_site1_sap_16_mot_HHH_b2_03220_af2_000000223_0001_23_40_H_._HHH_b1_06161_af2_0001_0000300008_0000002_0_0001 (protein)
chain: SSSSSSDEEAAELIREISKVLAEGDRERVEELLEELEKLAEELGDPAARIYVEFVKQLLSSSSSS
B3: il10ra_site1_sap_21_mot_HHH_b1_05357_000000034_0001_23_39_H_._HHH_b2_05349_0001_0000600054_0000001_0_0001_af2pred_0001 (protein)
chain: SSSSNREQRVAELLARALRAAAEGNPEEAERLLEEARELAEELNDEELERAIEILKRYVERSSSS
B4: il10ra_site1_sap_23_mot_0eddeacbb14b769e73e254714f31e2f9_0001_af2_000000127_0001_37_51_H_._HHH_b1_00538_0001_0000500024_0000001_0_0001 (protein)
chain: SSSSSEEEEKAKELIELLEELAKEGDPEEFNRVALEAVRLVLELGDAELLRELWELFKSVSSSSS
B5: il10ra_site1_normal_mot_HHH_b1_08477_000000091_0001_40_57_H_._HHH_b1_03479_0001_0000200016_0000001_0 (protein)
chain: SSSSSEEEERVRQALRFAEALYKSGNPEAAESLLRVLVQSLRRLGNEELVELVEQVLEELNSSSS
B6: il10ra_site1_normal_mot_8756ee2cf497b5429c717dfc0c0bcfd6_0001_000000186_0001_1_13_H_._HHH_b2_04770_af2_0001_0000400016_0000001_0_af2pred_0001 (protein)
chain: SSSSSSDEELKRVQELIRRAAKITDEEELREVLEEAKELAEELGNEILRVIVEFLLELMTSSSSS
B7: il10ra_site1_sap_15_mot_HHH_b2_04646_000000019_0001_1_20_H_._HHH_b1_08112_af2_0001_0000300009_0000001_0_0001 (protein)
chain: SSSSDVEEEVEELLEQAEELARRGNPEEAYKLLKEAAELASEANDPELQRLVVEVSRRVIGSSSS
B8: il10ra_site1_sap_24_mot_HHH_b1_04771_000000013_0001_40_56_H_._HHH_b2_02918_af2_0001_0000100007_0000001_0_0001 (protein)
chain: SSSSDDEERVKQAIRFARWLLENGDKEAAKRIVEAAQDIARKGGNEELVQELEELEEEIKSSSSS
B9: il10ra_site1_sap_20_mot_HHH_b1_04573_000000273_0001_43_57_H_._HHH_b2_07679_0001_0000100005_0000002_0_0001 (protein)
chain: SSSSSDENEEIYRLLREAAEALANGNPEEAREIVEQAVELAEEANSQVLLFNAEYLLRQINSSSS
B10: il10ra_site1_sap_24_mot_HHH_b1_00999_000000080_0001_41_55_H_._HHH_b1_05694_af2_0001_0000300017_0000001_0_0001_af2pred_dldesign_0_af2pred (protein)
chain: SSSSDPQRVVELIHEANRLVDEGRLDEAERLLEEALRLARAADDAELAAAVEKALAFVRSLSSSS
B11: il10ra_site1_normal_mot_HHH_b1_00999_000000080_0001_41_55_H_._HHH_b1_02815_0001_0000700030_0000002_0 (protein)
chain: SSSSDEEEERSKELLEELEELLRRGDQHRFLRLLQHIVRFAFEVSDEELLHEVWRLAREFGSSSS
B12: il10ra_site1_normal_mot_HHH_b1_05357_000000034_0001_23_39_H_._HHH_b2_00878_af2_0001_0000100001_0000001_0_af2pred_0001 (protein)
chain: SSSSSSDLEEEVEKLLEEAEKIEDQLRLAYVLTRAYAVANRLNDPELRELIREVAKKLSSSSSSS
B13: il10ra_site1_normal_mot_0cd074c2d6d3de76f1399c5a775575d2_0001_1_af2_000000000_0001_16_30_H_._a6da520ff4a02840130205282d0b8d49_0001_0001_0000200007_0000001_0_af2 … (protein)
chain: SREQAILYAAIVASGGDEDRIEHLLEIYYEFTGDPAVKEVLERLRAAKAAGIPAEELLKQLEAEN
B14: il10ra_site1_sap_20_mot_HHH_b1_01886_000000262_0001_1_18_H_._HHH_b1_05552_af2_0001_0000500031_0000001_0_0001_af2pred_dldesign_0_af2pred (protein)
chain: SSSSSDLAAVLAEAEALFARSKTVSPEEKEVILQRIVDLALKHENLEVAKLANELLKELSSSSSS
B15: il10ra_site1_sap_25_mot_2c1a291787c6f40772924d4e9068d803_0001_af2_000000187_0001_34_48_H_._HHH_b2_07308_af2_0001_0000400007_0000002_0_0001_af2pred_0001 (protein)
chain: SSSSSTREEVIKRVIELLREARRIEDPEEREEVLEEAHRLAEEGNNELLKFIVESLERKLSSSSS
B16: il10ra_site1_sap_16_mot_HHH_b2_06643_000000103_0001_1_18_H_._HHH_b2_07694_0001_0000100008_0000001_0_0001_af2pred_0001 (protein)
chain: SSSSSSEEEELAELALRLLVEALQHGDPELREEIKELIEEAEKVGDERVVRLLRAALRALSSSSS
B17: il10ra_site1_normal_mot_8756ee2cf497b5429c717dfc0c0bcfd6_0001_000000186_0001_1_13_H_._HHH_b2_05079_af2_0001_0000100002_0000002_1_af2pred_dldesign_0_af2pred (protein)
chain: SSSSSSELEELKNLIKEIAELLYEGKPEEARELLEKAEELAKKLGNKTALATLDYLRRQIESSSS
B18: il10ra_site1_sap_25_mot_HHH_b2_05323_000000159_0001_1_18_H_._HHH_b1_08298_af2_0001_0000500034_0000001_0_0001 (protein)
chain: SSSSDEELQEAFELLREAVEALLDGNPEEAEKLLEEARKLAEEAGNRLLRWQIEWLLEKVRSSSS
B19: il10ra_site1_normal_mot_HHH_b2_00441_000000147_0001_1_18_H_._HHH_b1_04947_af2_0001_0000200007_0000001_0_af2pred_0001 (protein)
chain: SSSSDEYLKKAIRALFRAIKRAIELGDEEVVRLALKDLRFLAREHNDEEAEELLKELEELLSSSS
B20: il10ra_site1_normal_mot_HHH_b2_00984_000000042_0001_1_20_H_._HHH_b2_07534_0001_0000600066_0000001_1 (protein)
chain: SSSSDEEEKRLEELLEEVRELLERGDPERAARLAQELLRHIFRASDEEALQELWELIKREASSSS
B21: il10ra_site1_normal_mot_HHH_b2_03328_af2_000000127_0001_1_19_H_._HHH_b1_03894_0001_0000100001_0000001_0 (protein)
chain: SSSSSSNELYELSREALELFANGNPEEAQRVVEEAIELAEELGNRVILFTLRHLLRVISSSSSSS
B22: il10ra_site1_normal_mot_HHH_b1_08477_000000091_0001_40_57_H_._HHH_b2_05084_0001_0000800035_0000001_0 (protein)
chain: SSSSDIAEETARFLLEMAERLIEQGNPEYARQALRFALRLARDAGNPELEEEIQKLLEELGSSSS
B23: il10ra_site1_normal_mot_HHH_b2_06857_af2_000000179_0001_42_54_H_._HHH_b2_07752_af2_0001_0000500038_0000002_0 (protein)
chain: SSSSNELHEELYELIRKAAELARNGNPEEAEKVLEEARKIAEELNNELAEFQIRFLERLLSSSSS
B24: il10ra_site1_sap_4_mot_HHH_b2_01447_af2_000000258_0001_1_20_H_._HHH_b1_07772_0001_0000100001_0000002_0_0001 (protein)
chain: SSSSDTRELYRLSREAMELLARGNPEEAEKVLEEAIEIAREAGDFNFLFNLEHVLKVIEQSSSSS

Molecular target: il10ra, Q13651
Assay: yeast display titration

Sequence of il10ra, Q13651 (Q13651 whole entry): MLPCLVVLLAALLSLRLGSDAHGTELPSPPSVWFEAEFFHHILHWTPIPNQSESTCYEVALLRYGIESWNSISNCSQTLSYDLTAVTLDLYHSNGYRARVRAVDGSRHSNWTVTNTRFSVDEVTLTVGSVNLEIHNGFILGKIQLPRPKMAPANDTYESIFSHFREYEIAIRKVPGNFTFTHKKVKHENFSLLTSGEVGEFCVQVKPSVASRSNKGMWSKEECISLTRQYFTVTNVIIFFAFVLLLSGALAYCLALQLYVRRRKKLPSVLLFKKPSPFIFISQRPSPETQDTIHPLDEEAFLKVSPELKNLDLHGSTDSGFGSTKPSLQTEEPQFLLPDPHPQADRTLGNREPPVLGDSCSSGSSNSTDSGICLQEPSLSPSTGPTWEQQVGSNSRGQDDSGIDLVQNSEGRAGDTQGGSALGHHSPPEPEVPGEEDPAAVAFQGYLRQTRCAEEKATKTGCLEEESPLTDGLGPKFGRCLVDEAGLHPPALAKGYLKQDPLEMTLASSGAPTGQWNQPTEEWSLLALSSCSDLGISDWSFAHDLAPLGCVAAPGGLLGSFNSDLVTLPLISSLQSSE

Apparent Kd, inactive:
B1 no binding seen
B2 no binding seen
B3 no binding seen
B4 no binding seen
B5 no binding seen
B6 no binding seen
B7 no binding seen
B8 no binding seen
B9 no binding seen
B10 no binding seen
B11 no binding seen
B12 no binding seen
B13 no binding seen
B14 no binding seen
B15 no binding seen
B16 no binding seen
B17 no binding seen
B18 no binding seen
B19 no binding seen
B20 no binding seen
B21 no binding seen
B22 no binding seen
B23 no binding seen
B24 no binding seen
